PubChem BioAssay (EPA / NIEHS)
Results filed as inconclusive are left out. Activity calls are given as the source filed them. Rule for the calls, unless noted: active = hit-call score of the fitted dose curve at least 0.9, where 1 is the maximum; inactive = score below 0.9.

Columns and labels:
[1] = CEETOX_H295R_OHPROG_noMTC: CeeTox H295R High-throughput Steroidogenesis Assay for OH-Progesterone (OHPROG), maximum tolerated concentration (MTC) filtered results only (AID 2283914); conditions: actives raise or lower the signal
How it was run: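 Analysis uses all tested concentrations, without maximum-tolerated-concentration screening by MTT. H295R cells, forskolin-primed (10 uM, 48 h), receive chemical for 48 h; hormone in medium measured by HPLC-MS/MS, with bidirectional curve fitting against DMSO.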

[2] = CEETOX_H295R_ANDR_noMTC: CeeTox H295R High-throughput Steroidogenesis Assay for Androstenedione (ANDR), maximum tolerated concentration (MTC) filtered results only (AID 2283915); conditions: actives raise or lower the signal
How it was run: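 Androstenedione secreted into medium was measured by LC-MS/MS after MTBE extraction. Human adrenal H295R cells received 10 uM forskolin for 48 h before 48 h chemical exposure (0.1% DMSO). Gain or loss fitted against DMSO, including concentrations above the MTT-derived MTC.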

[3] = CEETOX_H295R_ESTRADIOL_noMTC: CeeTox H295R High-throughput Steroidogenesis Assay for Estradiol, maximum tolerated concentration (MTC) filtered results only (AID 2283919); conditions: actives raise or lower the signal
How it was run: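 Readout: dansyl-derivatized estradiol quantified by LC-MS/MS in medium from H295R cells dosed 48 h (0.1% DMSO) following 48 h forskolin (10 uM) prestimulation. Gain or loss of signal fitted against DMSO; no MTC filtering applied.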

[4] = CEETOX_H295R_PROG_noMTC: CeeTox H295R High-throughput Steroidogenesis Assay for Progesterone (PROG), maximum tolerated concentration (MTC) filtered results only (AID 2283920); conditions: actives raise or lower the signal
Protocol: (§1) CEETOX_H295R is a cell-based, multiplexed-readout assay that uses H295R, a human adrenal gland cell line, with measurements taken at 48 hours after chemical dosing in a 96-well plate.CEETOX_H295R_PROG_noMTC is one of 12 assay component(s) measured or calculated from the CEETOX_H295R assay (11 hormones and 1 viability assay). It is designed to make measurements of hormone induction, a form of inducible reporter, as detected with absorbance signals by HPLC-MS-MS technology. The concentrations for these components have not been pre-filtered for the maximum tolerated concentration (MTC) based on the MTT assay (_noMTC).Data from the assay component CEETOX_H295R_PROG_noMTC was analyzed into 1 assay endpoint. This assay endpoint, CEETOX_H295R_PROG_noMTC, was analyzed with bidirectional fitting relative to DMSO as the negative control and baseline of activity. Using a type of inducible reporter, gain or loss-of-signal activity using HPLC-MS-MS was used to understand synthesis of Progesterone in H295R cell line at 48hr of chemical exposure, without filtering concentrations for maximum tolerated concentration (MTC). To generalize the intended target to other relatable targets, this assay endpoint is annotated to the steroid hormone intended target family, where the subfamily is progestagens.
(§2) Cell culture and media preparation procedures were conducted in accordance with OECD Test No. 456 guidelines, with minor modifications. H295R cells (ATCC CRL-2128) were expanded for 5 passages and frozen in batches in liquid nitrogen. Prior to the steroidogenesis assay, H295R cells were thawed and passed at least 4 times. The maximum passage was 10. Cells were maintained in a 1:1 mixture of DMEM/F12 supplemented with 5ml/L ITS+ Premix (BD Bioscience) and 12.5 ml/L Nu-Serum (BD Bioscience). After seeding cells into 96-well plates at 50-60% confluency, cells were allowed to adhere overnight. Prior to chemical testing, culture medium was replaced with 175 uL medium containing 10 uM forskolin to stimulate steroidogenesis for 48 hours. Following prestimulation, forskolin medium was replaced with medium containing test chemical solubilized in DMSO (ensuring a final concentration of 0.1% DMSO). Test chemicals were incubated for 48 hours, then the medium was removed and split into 2 vials containing approximately 75uL each, and stored at -80 C prior to hormone analysis. For steroid quantification, media samples were shipped to OpAns, LLC (Durham, NC) on dry ice, and samples were thawed to room temperature prior to liquid-liquid extraction. Steroid hormones were extracted from media samples using methyl tertbutyl ether (MTBE). An extra derivatization with dansyl chloride was included for estrogen (estrone and estradiol) detection only. Steroid hormones were separated by HPLC, eluted using a reverse phase C18 gradient with electrospray positive ionization, followed by quantification by tandem mass spectrometry (MS/MS). Data were acquired on a MassHunter Workstation Acquisition version B03.01 (Agilent Technologies, Inc.) and processed using MassHunter Quantitative Analysis for QQQ. Accuracy was determined for each hormone analyte from 3 standards to determine upper and lower limits of quantification (ULOQ and LLOQ, respectively) using a 7-point standard curve. Precision and accuracy of the extraction and quantification methods were calculated as the percent relative standard deviation (%RSD) of the spiked standards and percent spiked standard recovered, respectively. The goal was to achieve 100% accuracy (i.e., recover all spiked-in standard at quantification with minimal loss during run time) and good precision (i.e., have %RSD <15% to ensure reproducibility). Test medium was removed following chemical exposure, and cell viability was evaluated in the same wells by MTT. MTT procedures were as follows: after removal of test medium, 500 uL of 0.5 mg/ml of 3-[4,5-dimethylthiazol-2-y]2,5-diphenyltetrazoliumbromide solution was added to the cells. […]

[5] = CEETOX_H295R_ESTRONE_noMTC: CeeTox H295R High-throughput Steroidogenesis Assay for Estrone, maximum tolerated concentration (MTC) filtered results only (AID 2283921); conditions: actives raise or lower the signal
How it was run: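 Estrone in spent medium, quantified by tandem MS following dansyl chloride derivatization, after 48 h chemical exposure (0.1% DMSO) of forskolin-prestimulated (10 uM, 48 h) H295R cells; concentrations not MTC-filtered, bidirectional fit against DMSO.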

[6] = CEETOX_H295R_TESTO_noMTC: CeeTox H295R High-throughput Steroidogenesis Assay for Testosterone (TESTO), maximum tolerated concentration (MTC) filtered results only (AID 2283924); conditions: actives raise or lower the signal
How it was run: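 Medium testosterone, measured by HPLC-MS/MS after liquid-liquid extraction, was fitted in both directions relative to DMSO without MTC filtering. Adrenal H295R cells received 48 h chemical exposure (0.1% DMSO final) after 48 h forskolin (10 uM) prestimulation; viability by MTT.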

[7] = CEETOX_H295R_CORTISOL_noMTC: CeeTox H295R High-throughput Steroidogenesis Assay for Cortisol, maximum tolerated concentration (MTC) filtered results only (AID 2283916); conditions: actives raise or lower the signal
How it was run: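 H295R adrenal cells were pre-stimulated 48 h with 10 uM forskolin, then exposed 48 h to test chemical in 0.1% DMSO. Medium cortisol was measured by MTBE extraction and HPLC-MS/MS; bidirectional fit versus DMSO, concentrations not MTC-filtered.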

[8] = CEETOX_H295R_CORTIC_noMTC: CeeTox H295R High-throughput Steroidogenesis Assay for Corticosterone (CORTIC), maximum tolerated concentration (MTC) filtered results only (AID 2283917); conditions: actives raise or lower the signal
How it was run: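 Forskolin-stimulated (10 uM, 48 h) H295R cells are dosed 48 h with chemical in DMSO (0.1% final); corticosterone change is quantified by HPLC-MS/MS and fitted bidirectionally against DMSO, unfiltered for MTT-derived MTC.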

[9] = CEETOX_H295R_DOC_noMTC: CeeTox H295R High-throughput Steroidogenesis Assay for DOC, maximum tolerated concentration (MTC) filtered results only (AID 2283918); conditions: actives raise or lower the signal
Protocol: as §1, with “plate.CEETOX_H295R_DOC_noMTC” for “plate.CEETOX_H295R_PROG_noMTC”, “CEETOX_H295R_DOC_noMTC” for “CEETOX_H295R_PROG_noMTC”, “CEETOX_H295R_DOC_noMTC,” for “CEETOX_H295R_PROG_noMTC,”, “11-Deoxycorticosterone” for “Progesterone”, “glucocorticoids.” for “progestagens.”
as §2, with “Test chemicals were incubated for 48 hours, then the medium was removed and split into 2 vials containing approximately 75uL each, and stored at -80 C prior to hormone analysis.” left out, “Steroid hormones were extracted from media samples using methyl tertbutyl ether (MTBE). An extra derivatization with dansyl chloride was included for estrogen (estrone and estradiol) detection only.” left out, “MTT.” for “MTT. MTT procedures were as follows: after removal of test medium, 500 uL of 0.5 mg/ml of 3-[4,5-dimethylthiazol-2-y]2,5-diphenyltetrazoliumbromide solution was added to the cells.”

[10] = target: PGR (gene 5241) (UniProt P06401); experiment: TOX21_PR_BLA_Followup_Agonist_ratio: Tox21 HEK293 Progesterone Receptor (PR) Agonism Beta-lactamase Follow-Up Assay, Ratio (AID 2283933; active = hit-call score of the fitted dose curve at least 0.9, where 1 is the maximum)
How it was run: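 Ratio-based beta-lactamase reporter signal after 16 hr compound treatment of PR-UAS-bla HEK293T cells at 37C. Substrate loading lasted 2 hr at room temperature.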

Chain of PGR (gene 5241) (P06401 whole entry, looked up): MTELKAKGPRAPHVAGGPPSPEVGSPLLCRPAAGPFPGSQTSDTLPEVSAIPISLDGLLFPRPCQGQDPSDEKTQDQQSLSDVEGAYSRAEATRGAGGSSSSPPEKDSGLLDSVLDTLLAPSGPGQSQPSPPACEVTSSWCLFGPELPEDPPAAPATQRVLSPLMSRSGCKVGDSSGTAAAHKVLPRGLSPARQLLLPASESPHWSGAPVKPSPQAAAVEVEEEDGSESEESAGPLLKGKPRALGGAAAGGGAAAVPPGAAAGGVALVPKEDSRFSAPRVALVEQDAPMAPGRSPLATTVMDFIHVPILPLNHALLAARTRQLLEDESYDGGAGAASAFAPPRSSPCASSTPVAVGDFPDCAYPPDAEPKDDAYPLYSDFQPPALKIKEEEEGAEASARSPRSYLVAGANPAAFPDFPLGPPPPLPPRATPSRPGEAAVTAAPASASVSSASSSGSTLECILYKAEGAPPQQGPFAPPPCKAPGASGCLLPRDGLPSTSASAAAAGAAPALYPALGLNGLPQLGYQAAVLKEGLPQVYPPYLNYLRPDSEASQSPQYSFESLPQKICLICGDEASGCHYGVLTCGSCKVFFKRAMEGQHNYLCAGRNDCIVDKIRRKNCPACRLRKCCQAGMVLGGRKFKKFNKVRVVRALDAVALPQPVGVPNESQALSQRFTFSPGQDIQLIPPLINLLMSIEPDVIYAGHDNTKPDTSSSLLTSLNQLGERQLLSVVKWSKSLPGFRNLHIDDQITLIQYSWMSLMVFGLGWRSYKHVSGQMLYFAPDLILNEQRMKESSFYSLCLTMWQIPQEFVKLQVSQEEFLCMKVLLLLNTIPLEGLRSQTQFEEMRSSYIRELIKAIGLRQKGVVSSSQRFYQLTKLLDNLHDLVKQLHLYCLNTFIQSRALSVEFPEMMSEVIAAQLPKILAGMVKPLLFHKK

Compound: C[C@H]1CCCC(=O)CCC/C=C/c2cc(O)cc(O)c2C(=O)O1
- AC50 [1]: 2.3 µM (active)
- AC50 [2]: 77.4 µM (active)
- outcome [3]: inactive
- AC50 [4]: 3.94 µM (active)
- AC50 [5]: 36.3 µM (active)
- AC50 [6]: 82.8 µM (active)

Compound: Cn1sc(Cl)cc1=O
- outcome [1]: inactive
- outcome [7]: inactive
- outcome [8]: inactive
- outcome [9]: inactive
- outcome [3]: inactive
- outcome [4]: inactive
- outcome [5]: inactive

Compound: O=C(OC1CCCCC1)c1ccccc1C(=O)OC1CCCCC1
- AC50 [1]: 0.549 µM (active)
- outcome [7]: inactive
- outcome [8]: inactive
- AC50 [9]: 13.5 µM (active)
- outcome [4]: inactive

Compound: c1cc[c]([Hg][c]2ccccc2)cc1
- AC50 [1]: 32 µM (active)
- AC50 [2]: 50 µM (active)
- AC50 [7]: 36.9 µM (active)
- AC50 [8]: 76.1 µM (active)
- AC50 [9]: 2.26 µM (active)
- outcome [3]: inactive
- AC50 [4]: 21.9 µM (active)
- outcome [5]: inactive
- AC50 [6]: 67.9 µM (active)

Compound: CC12CC1(C)C(=O)N(c1cc(Cl)cc(Cl)c1)C2=O (stereo unspecified)
- outcome [10]: inactive

Compound: CCC1(c2ccc(N)cc2)CCC(=O)NC1=O (stereo unspecified)
- outcome [1]: inactive
- outcome [2]: inactive
- outcome [7]: inactive
- outcome [8]: inactive
- outcome [9]: inactive
- outcome [4]: inactive
- outcome [6]: inactive

Compound: O=C1C2(Cl)C3(Cl)C4(Cl)C(Cl)(Cl)C5(Cl)C3(Cl)C1(Cl)C5(Cl)C24Cl (stereo unspecified)
- outcome [10]: inactive

Compound: ClC(Cl)=C(Cl)C(Cl)=C(Cl)Cl
- outcome [1]: inactive
- outcome [7]: inactive
- outcome [8]: inactive
- outcome [9]: inactive
- outcome [4]: inactive
